# From PMC8384837, “Expanding the binding specificity for RNA recognition by a PUF domain”
# Changes are numbered by the printed parent chain.
# Experiments:
# Test in all cases: yeast three-hybrid, YBZ-1, SC-Leu-His + 0.5 mM 3-AT, 4 days
# Settings in all cases: tags: N-Gal4 AD-HA kept; label: inside an RPR1-promoter hybrid RNA with tandem MS2 sites; ssRNA
# PUM1 PUF domain R1-MYR = PUM1 PUF domain R1-MYR (Homo sapiens, UniProt Q14671 828-1176, S863M;R864Y;Q867R)
# Summary of the method: (§1)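 A centromeric plasmid in strain YBZ-1 co-expressed Pumilio-1 PUF domain libraries, randomized at the three base-contacting residues of each repeat, with matching RNA elements; the strain carries a LexA–MS2 coat fusion and a HIS3 reporter. After four days on SC-Leu (input) or SC-Leu-His + 0.5 mM 3-AT (selection), the repeat regions were PCR-amplified and Illumina-sequenced. The interaction score is the log change in variant frequency from input to selection, using log2 and a pseudocount of 1 where absent.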
# PUM1 PUF domain R1-ERV = PUM1 PUF domain R1-ERV (Homo sapiens, UniProt Q14671 828-1176, S863E;Q867V)
# Summary of the method: as §1
# PUM1 PUF domain R5-SGS = PUM1 PUF domain R5-SGS (Homo sapiens, UniProt Q14671 828-1176, C1007S;R1008G;Q1011S)
# Summary of the method: as §1
# PUM1 PUF domain R5-RRC = PUM1 PUF domain R5-RRC (Homo sapiens, UniProt Q14671 828-1176, C1007R;Q1011C)
# Summary of the method: as §1
# PUM1 PUF domain R5-RDR = PUM1 PUF domain R5-RDR (Homo sapiens, UniProt Q14671 828-1176, C1007R;R1008D;Q1011R)
# Summary of the method: as §1
# PUM1 PUF domain R5-QAK = PUM1 PUF domain R5-QAK (Homo sapiens, UniProt Q14671 828-1176, C1007Q;R1008A;Q1011K)
# Summary of the method: as §1
# PUM1 PUF domain R5-LNR = PUM1 PUF domain R5-LNR (Homo sapiens, UniProt Q14671 828-1176, C1007L;R1008N;Q1011R)
# Summary of the method: as §1
# PUM1 PUF domain R8-PKR = PUM1 PUF domain R8-PKR (Homo sapiens, UniProt Q14671 828-1176, N1122P;Y1123K;Q1126R)
# Summary of the method: as §1
# PUM1 PUF domain R8-GWR = PUM1 PUF domain R8-GWR (Homo sapiens, UniProt Q14671 828-1176, N1122G;Y1123W;Q1126R)
# Summary of the method: as §1
# PUM1 PUF domain R3-LWG = PUM1 PUF domain R3-LWG (Homo sapiens, UniProt Q14671 828-1176, C935L;R936W;Q939G)
# Summary of the method: as §1
# PUM1 PUF domain R6-GFE = target: T1, PUM1 PUF domain R6-GFE (Homo sapiens, UniProt Q14671 828-1176, N1043G;Y1044F;Q1047E)
# T1 sequence: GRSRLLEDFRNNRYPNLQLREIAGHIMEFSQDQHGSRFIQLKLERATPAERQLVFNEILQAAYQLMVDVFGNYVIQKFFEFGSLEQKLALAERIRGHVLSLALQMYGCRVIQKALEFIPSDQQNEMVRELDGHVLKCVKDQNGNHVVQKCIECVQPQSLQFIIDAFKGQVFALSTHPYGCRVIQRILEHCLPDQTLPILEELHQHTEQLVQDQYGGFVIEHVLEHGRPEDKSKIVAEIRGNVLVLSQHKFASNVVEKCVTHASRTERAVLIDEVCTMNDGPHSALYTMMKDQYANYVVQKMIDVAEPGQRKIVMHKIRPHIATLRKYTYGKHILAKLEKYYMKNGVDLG
# Summary of the method: as §1
# PUM1 PUF domain R3-RAH = PUM1 PUF domain R3-RAH (Homo sapiens, UniProt Q14671 828-1176, C935R;R936A;Q939H)
# Summary of the method: as §1
# PUM1 PUF domain R3-GYW = PUM1 PUF domain R3-GYW (Homo sapiens, UniProt Q14671 828-1176, C935G;R936Y;Q939W)
# Summary of the method: as §1
# PUM1 PUF domain R6-AYM = target: T2, PUM1 PUF domain R6-AYM (Homo sapiens, UniProt Q14671 828-1176, N1043A;Q1047M)
# T2 sequence: T1 sequence with G216A, F217Y, E220M
# Summary of the method: as §1
# PUM1 PUF domain R8-KWH = PUM1 PUF domain R8-KWH (Homo sapiens, UniProt Q14671 828-1176, N1122K;Y1123W;Q1126H)
# Summary of the method: as §1
# PUM1 PUF domain R3-APM = PUM1 PUF domain R3-APM (Homo sapiens, UniProt Q14671 828-1176, C935A;R936P;Q939M)
# Summary of the method: as §1
# PUM1 PUF domain R4-CPN = PUM1 PUF domain R4-CPN (Homo sapiens, UniProt Q14671 828-1176, N971C;H972P;Q975N)
# Summary of the method: as §1
# PUM1 PUF domain R5-MGR = PUM1 PUF domain R5-MGR (Homo sapiens, UniProt Q14671 828-1176, C1007M;R1008G;Q1011R)
# Summary of the method: as §1
# PUM1 PUF domain R5-IHE = PUM1 PUF domain R5-IHE (Homo sapiens, UniProt Q14671 828-1176, C1007I;R1008H;Q1011E)
# Summary of the method: as §1
# PUM1 PUF domain R7-QNE = PUM1 PUF domain R7-QNE (Homo sapiens, UniProt Q14671 828-1176, S1079Q)
# Summary of the method: as §1
sequence,measurement,setting,value
GGCUAGAACUAGUGGAUCCCCCGGCGCCCGGCGGCUCGAGCCCGGGUAAGUGUAAAUCGUCUGCAUGCCGCCGGGCGCCAUGCCUGCAGGUCGACUCUAGAAAACAUG,binding signal,PUM1 PUF domain R1-MYR,3.82 log2 enrichment (interaction score)
same,binding signal,PUM1 PUF domain R1-ERV,5.04 log2 enrichment (interaction score)
GGCUAGAACUAGUGGAUCCCCCGGCGCCCGGCGGCUCGAGCCCGGGUAAGUGUGAAUAGUCUGCAUGCCGCCGGGCGCCAUGCCUGCAGGUCGACUCUAGAAAACAUG,binding signal,PUM1 PUF domain R5-SGS,2.71 log2 enrichment (interaction score)
same,binding signal,PUM1 PUF domain R5-RRC,1.37 log2 enrichment (interaction score)
same,binding signal,PUM1 PUF domain R5-RDR,2.62 log2 enrichment (interaction score)
GGCUAGAACUAGUGGAUCCCCCGGCGCCCGGCGGCUCGAGCCCGGGUAAGUGUUAAUAGUCUGCAUGCCGCCGGGCGCCAUGCCUGCAGGUCGACUCUAGAAAACAUG,binding signal,PUM1 PUF domain R5-RRC,4.61 log2 enrichment (interaction score)
same,binding signal,PUM1 PUF domain R5-QAK,3.34 log2 enrichment (interaction score)
same,binding signal,PUM1 PUF domain R5-LNR,4.82 log2 enrichment (interaction score)
GGCUAGAACUAGUGGAUCCCCCGGCGCCCGGCGGCUCGAGCCCGGGUAAGCGUAAAUAGUCUGCAUGCCGCCGGGCGCCAUGCCUGCAGGUCGACUCUAGAAAACAUG,binding signal,PUM1 PUF domain R8-PKR,3.72 log2 enrichment (interaction score)
same,binding signal,PUM1 PUF domain R8-GWR,5.66 log2 enrichment (interaction score)
GGCUAGAACUAGUGGAUCCCCCGGCGCCCGGCGGCUCGAGCCCGGGUAAGUGUAAGUAGUCUGCAUGCCGCCGGGCGCCAUGCCUGCAGGUCGACUCUAGAAAACAUG,binding signal,PUM1 PUF domain R3-LWG,6.06 log2 enrichment (interaction score)
GGCUAGAACUAGUGGAUCCCCCGGCGCCCGGCGGCUCGAGCCCGGGUAAGUGGAAAUAGUCUGCAUGCCGCCGGGCGCCAUGCCUGCAGGUCGACUCUAGAAAACAUG,binding signal,PUM1 PUF domain R6-GFE,5.67 log2 enrichment (interaction score)
GGCUAGAACUAGUGGAUCCCCCGGCGCCCGGCGGCUCGAGCCCGGGUAAGUGUAAUUAGUCUGCAUGCCGCCGGGCGCCAUGCCUGCAGGUCGACUCUAGAAAACAUG,binding signal,PUM1 PUF domain R3-RAH,3.61 log2 enrichment (interaction score)
same,binding signal,PUM1 PUF domain R3-LWG,3.8 log2 enrichment (interaction score)
same,binding signal,PUM1 PUF domain R3-GYW,2.62 log2 enrichment (interaction score)
GGCUAGAACUAGUGGAUCCCCCGGCGCCCGGCGGCUCGAGCCCGGGUAAGUGUAAAUUGUCUGCAUGCCGCCGGGCGCCAUGCCUGCAGGUCGACUCUAGAAAACAUG,binding signal,PUM1 PUF domain R1-MYR,3.58 log2 enrichment (interaction score)
GGCUAGAACUAGUGGAUCCCCCGGCGCCCGGCGGCUCGAGCCCGGGUAAGUGUAAAUAGUCUGCAUGCCGCCGGGCGCCAUGCCUGCAGGUCGACUCUAGAAAACAUG,binding signal,PUM1 PUF domain R6-AYM,4.27 log2 enrichment (interaction score)
same,binding signal,PUM1 PUF domain R8-KWH,4.79 log2 enrichment (interaction score)
same,binding signal,PUM1 PUF domain R3-APM,2.44 log2 enrichment (interaction score)
same,binding signal,PUM1 PUF domain R4-CPN,3.19 log2 enrichment (interaction score)
same,binding signal,PUM1 PUF domain R5-RRC,2.21 log2 enrichment (interaction score)
same,binding signal,PUM1 PUF domain R5-MGR,1.08 log2 enrichment (interaction score)
same,binding signal,PUM1 PUF domain R8-PKR,2.74 log2 enrichment (interaction score)
same,binding signal,PUM1 PUF domain R8-GWR,5.13 log2 enrichment (interaction score)
same,binding signal,PUM1 PUF domain R5-LNR,1.95 log2 enrichment (interaction score)
same,binding signal,PUM1 PUF domain R5-IHE,3.04 log2 enrichment (interaction score)
same,binding signal,PUM1 PUF domain R3-LWG,2.39 log2 enrichment (interaction score)
same,binding signal,PUM1 PUF domain R3-GYW,5.68 log2 enrichment (interaction score)
same,binding signal,PUM1 PUF domain R7-QNE,4.09 log2 enrichment (interaction score)
GGCUAGAACUAGUGGAUCCCCCGGCGCCCGGCGGCUCGAGCCCGGGUAAGUGUCAAUAGUCUGCAUGCCGCCGGGCGCCAUGCCUGCAGGUCGACUCUAGAAAACAUG,binding signal,PUM1 PUF domain R5-RRC,3.9 log2 enrichment (interaction score)
same,binding signal,PUM1 PUF domain R5-MGR,3.14 log2 enrichment (interaction score)
same,binding signal,PUM1 PUF domain R5-RDR,3.41 log2 enrichment (interaction score)
